# Test results: the supplement of paper PMC12350171
# Structures can show the parent of a compound that is named as a salt.
# System: Vibrio cholerae
# Test: growth AUC normalised to DMSO control (fraction of control); higher = less growth inhibition, active = hit call of the paper
# Settings: 20 µM;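 active = AUC significantly below DMSO controls by Student t-fit with adjusted P under 0.01; inactive = not significantly reduced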
# In short: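 Hemin and NAD were added to the medium for Haemophilus parainfluenzae. All pathogens, after two anaerobic passages, were inoculated at a starting OD578 of 0.01 into pre-reduced mGAM plates with 20 μM compound and 1% DMSO under breathable seals, and OD578 was read hourly for 24 h in three biological replicates. AUC of each growth curve was obtained with the trapezoidal rule up to the exponential-to-stationary transition and normalised to DMSO controls from the same plate.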
row,SMILES,growth AUC normalised to DMSO control
1,C=CCC1(CC(C)C)C(=O)NC(=O)NC1=O [Butalbital],1.02 (inactive)
2,CC1C=CC=CCCC=CC=CC=CC=CC(OC2OC(C)C(O)C(N)C2O)CC2OC(O)(CC(O)C(O)CCC(O)CC(O)CC(O)CC(=O)OC(C)C(C)C1O)CC(O)C2C(=O)O (centres undefined) [Nystatine],0.994 (inactive)
3,O=C(CCCN1CCC2(CC1)C(=O)NCN2c1ccccc1)c1ccc(F)cc1 [Spiperone],0.917 (inactive)
4,COc1ccc(OC)c(C(O)C(C)N)c1 (centres undefined) [Methoxamine hydrochloride],1.01 (inactive)
5,CC(C)(C)NCC(O)c1cc(Cl)c(N)c(Cl)c1 (centres undefined) [Clenbuterol hydrochloride],0.992 (inactive)
6,COc1ccc(CN2CCNCC2)c(OC)c1OC [Trimetazidine dihydrochloride],1.02 (inactive)
7,CC[N+]1(C)CCCC(OC(=O)C(O)(c2ccccc2)c2ccccc2)C1 (centres undefined) [Pipenzolate bromide],0.998 (inactive)
8,NCC(O)c1ccc(O)cc1 (centres undefined) [Octopamine hydrochloride],1.01 (inactive)
9,CC(=O)NC1CCSC1=O (centres undefined) [Citiolone],1.03 (inactive)
10,O=[N+]([O-])O[C@@H]1CO[C@H]2[C@@H]1OC[C@@H]2O [Isosorbide mononitrate],1.02 (inactive)
11,C=C1C[C@@H]2[C@H](CC[C@]3(C)C(=O)CC[C@@H]23)[C@@]2(C)C=CC(=O)C=C12 [Exemestane],0.964 (inactive)
12,O=c1c2ccccc2[se]n1-c1ccccc1 [Ebselen],0.999 (inactive)
13,O=C(CCCN1CCC(n2c(=O)[nH]c3ccccc32)CC1)c1ccc(F)cc1 [Benperidol],0.998 (inactive)
14,C[N+](C)(C)CCCCCCCCCC[N+](C)(C)C [Decamethonium bromide],1.07 (inactive)
15,CCN[C@@H](C)Cc1cccc(C(F)(F)F)c1 [Dexfenfluramine hydrochloride],1.02 (inactive)
16,C=C(C)[C@@H]1[C@H]2OC(=O)[C@@H]1[C@]1(O)C[C@H]3O[C@]34C(=O)O[C@H]2[C@]14C [Picrotoxinin],1 (inactive)
17,CC(C)(C)NCC(O)c1ccccc1Cl (centres undefined) [Tulobuterol hydrochloride],1.03 (inactive)
18,Fc1ccc(C(OCCN2CCN(CCCc3ccccc3)CC2)c2ccc(F)cc2)cc1,0.944 (inactive)
19,C=C1CC[C@@]2(O)[C@H]3Cc4ccc(O)c5c4[C@@]2(CCN3CC2CC2)[C@H]1O5 [Nalmefene hydrochloride],1.02 (inactive)
20,C1CCc2nnnn2CC1 [Pentylenetetrazole],1.04 (inactive)

row,SMILES,growth AUC normalised to DMSO control
1,CCOC(=O)c1cncn1[C@H](C)c1ccccc1 [Etomidate],1.03 (inactive)
2,CC(C)CC(N(C)C)C1(c2ccc(Cl)cc2)CCC1 (centres undefined) [Sibutramine hydrochloride],0.967 (inactive)
3,C[N+]12CCC(CC1)C(OC(=O)C(O)(c1ccccc1)c1ccccc1)C2 (centres undefined) [Clidinium bromide],0.99 (inactive)
4,CN(C)[C@@H]1C(=O)C(C(N)=O)=C(O)[C@@]2(O)C(=O)C3=C(O)c4c(O)ccc(Cl)c4[C@@](C)(O)[C@H]3C[C@@H]12 [Chlortetracycline hydrochloride],0.0321 (active)
5,C[N+]1(C)[C@@H]2CC[C@H]1C[C@@H](OC(=O)C(CO)c1ccccc1)C2 (some centres undefined) [Methylatropine nitrate],1.02 (inactive)
6,CC(C)N(CCC(C(N)=O)(c1ccccc1)c1ccccn1)C(C)C (centres undefined) [Disopyramide],0.983 (inactive)
7,CNC(=O)Oc1ccc2c(c1)[C@]1(C)CCN(C)[C@@H]1N2C [Eserine hemisulfate salt],1.06 (inactive)
8,CN1[C@@H]2CC[C@H]1C[C@@H](OC(=O)C(CO)c1ccccc1)C2 (some centres undefined) [Atropine sulfate monohydrate],1.03 (inactive)
9,COc1ccc(C(CN(C)C)C2(O)CCCCC2)cc1 (centres undefined) [Venlafaxine],0.984 (inactive)
10,NCCc1c[nH]c2ccc(O)cc12 [Serotonin hydrochloride],1.06 (inactive)
11,CC(CCc1ccccc1)NC(C)C(O)c1ccc(O)cc1 (centres undefined) [Nylidrin],0.983 (inactive)
12,C[N+]1(C)CCOC(O)(c2ccc(-c3ccc(C4(O)C[N+](C)(C)CCO4)cc3)cc2)C1 (centres undefined) [Hemicholinium bromide],1.06 (inactive)
13,CC(=O)O[C@H]1C[C@@H]2CC[C@@H]3[C@H](CC[C@@]4(C)[C@H]3C[C@H]([N+]3(C)CCCCC3)[C@@H]4OC(C)=O)[C@@]2(C)C[C@@H]1[N+]1(C)CCCCC1 [Pancuronium bromide],1.04 (inactive)
14,O=C1CC[C@@]2(O)[C@H]3Cc4ccc(O)c5c4[C@@]2(CCN3CC2CC2)[C@H]1O5 [Naltrexone hydrochloride dihydrate],1 (inactive)
15,CC(Cc1ccccc1)NCCC(c1ccccc1)c1ccccc1 (centres undefined) [Prenylamine lactate],1.02 (inactive)
16,CCC1(CC)C(=O)C=CNC1=O [Pyrithyldione],1.05 (inactive)
17,COc1cc2c(c(OC)c1OC)-c1ccc(OC)c(=O)cc1[C@@H](NC(C)=O)CC2 [Colchicine],0.98 (inactive)
18,COc1cc([C@@H]2c3cc4c(cc3[C@H](O)[C@H]3COC(=O)[C@H]23)OCO4)cc(OC)c1OC [Podophyllotoxin],1.02 (inactive)
19,Oc1ccc2c3c1O[C@H]1[C@@H](O)CC[C@@]4(O)[C@@H](C2)N(CC2CCC2)CC[C@]314 [Nalbuphine hydrochloride],0.984 (inactive)
